Sampled rows, rich in hits. Any-hit rate of the full collection: about 8.1%.
ELG1 DNA repair – qHTS screen for small molecules that inhibit ELG1-dependent DNA repair in human embryonic kidney (HEK293T) cells expressing luciferase-tagged ELG1; HEK293T ELG1-luciferase reporter, luminescence, 16 h; DNA damage induced by 5-fluorouridine; Potency, µM (series often up to 46.1 µM), hits mostly inhibitors; 330,000 tested, 2.3% active; AID 504467, 2011; note: nearly all actives have a fitted effect of over 55% in size
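Step one: seed 2,000 cells per well. Step two: pin-transfer compound or DMSO alongside 5-fluorouridine. Step three: incubate 16 hr, 37 °C, 5% CO2. Step four: add ONE-Glo, wait 30 min, read luminescence.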
KB-3-1 tox – qHTS assay for MDR1-selective chemotherapeutics: Primary screen using the parental adenocarcinoma cell KB-3-1. KB-3-1 viability, CellTiter-Glo ATP luminescence, 72 h. Potency, µM (titrated, usually from 46.1 µM), usual class: cytotoxic. 400,000 tested, 1.4% active; note: nearly all actives have a fitted effect of over 60% in size
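Luminescent ATP read-out (CellTiter-Glo) measures survival of drug-naive KB-3-1 cells after 72 h compound exposure at 37 °C. Titration series was screened from lowest to highest concentration, with DMSO vehicle plates as background controls.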
MCF10A rerep – A quantitative high throughput screen for small molecules that induce DNA re-replication in MCF 10a normal breast cells | MCF 10A DNA re-replication, Hoechst nuclear intensity, 48 h | Potency, µM (highest dose often 46.1 µM), usual class: activators | 350,000 tested, 2.9% active | AID 624296, 2012; note: nearly all actives have a fitted effect of over 50% in size
SW480 rerep – A quantitative high throughput screen for small molecules that induce DNA re-replication in SW480 colon adenocarcinoma cells; SW480 DNA re-replication, Hoechst DNA content imaging, 48 h; Potency, µM (highest dose often 46.1 µM), usual class: activators; 340,000 tested, 1.8% active; note: nearly all actives have a fitted effect of over 55% in size
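Per well, 250 cells were exposed to pinned compound for 48 hr. Nuclear DNA was visualised with Hoechst (40 min, 37 C) and total object intensity recorded by fluorescence scanning.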
KB-V1 cytotox – qHTS assay for MDR1-selective chemotherapeutics: Primary screen using the drug-selected MDR subline cells KB-V1; KB-V1 MDR cells viability, CellTiter-Glo, 72 h; Potency, µM (doses to about 46.1 µM), most hits filed as cytotoxic; 400,000 tested, 3.4% active; note: nearly all actives have a fitted effect of over 60% in size
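Potencies derive from concentration-effect curves fitted to normalized luminescence (CellTiter-Glo) of KB-V1 cells treated for 72 h at 37 degrees C in phenol-red-free DMEM containing 10% FBS.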
Of the large screens only hits and unclear results are named; the others gave an inactive call. Calls come from the whole dose curve; as a rule, active = well fitted curve in the direction sought with a large enough effect; inconclusive = small, poorly fitted or top-dose-only effect, or another doubt; inactive = no such curve, though single readings can be large; an effect the other way counts as inactive or inconclusive.

CCc1nn(CC(=O)NCCN(CC)CC)c(=O)c2cc3occc3n12	KB-V1 cytotox inconclusive (no result: ELG1 DNA repair, MCF10A rerep, SW480 rerep)
Cc1cc(C(=O)N/N=C2\CC(=O)CC(C)(C)C2)c(C)n1-c1ccccc1	MCF10A rerep 20.6µM, KB-V1 cytotox inconclusive
O=C(CCC(=O)c1ccccc1)Nc1ccc(F)c(Cl)c1	none (no result: ELG1 DNA repair, MCF10A rerep, SW480 rerep)
CCOC(=O)c1cnc2c(Cl)cc(Cl)cc2c1NCCOCCO	ELG1 DNA repair 18µM
Cc1ccc([N+](=O)[O-])c(NC(=O)COC(=O)C2CC3CCCC(C2)C3=O)c1C (stereo not drawn)	KB-V1 cytotox inconclusive
COc1cc(/C=C/C(=O)c2c(O)cc(C)oc2=O)cc(OC)c1O	ELG1 DNA repair inconclusive, KB-3-1 tox inconclusive, KB-V1 cytotox inconclusive
COc1ccccc1Nc1nnc(Cc2ccccc2)c(=O)[nH]1	none
CCCCCC(=O)Nc1nc(C)c(-c2csc(Nc3cc(Cl)ccc3OC)n2)s1	SW480 rerep inconclusive
FC(F)(F)COc1nc(OCC(F)(F)F)nc(N2CCN(c3ccccc3)CC2)n1	ELG1 DNA repair 23.1µM, MCF10A rerep inconclusive
COc1ccccc1Nc1nc(-c2sc(NC(=O)C(C)(C)C)nc2C)cs1	ELG1 DNA repair inconclusive, KB-3-1 tox 8.2µM
COc1ccccc1CC(=O)NCCCc1ccccc1	ELG1 DNA repair inconclusive
COc1ccc(C(=O)c2sc3nc(-c4ccc(OC)cc4)ccc3c2N)cc1	ELG1 DNA repair inconclusive, MCF10A rerep inconclusive, SW480 rerep inconclusive, KB-V1 cytotox inconclusive
Cc1cc(NS(=O)(=O)c2ccc(Nc3nc(-c4sc(N)nc4C)cs3)cc2)no1	none
CCOC(=O)C1=C(C)NC(C)=C(C(=O)OCC)C1C(=O)OCC(=O)NC(C)c1ccccc1 (stereo not drawn)	ELG1 DNA repair inconclusive, KB-3-1 tox inconclusive, MCF10A rerep inconclusive, SW480 rerep 7.31µM, KB-V1 cytotox inconclusive
CCCCCn1c(Sc2ccccc2)nc2c1c(=O)[nH]c(=O)n2C	KB-3-1 tox inconclusive, KB-V1 cytotox inconclusive
Cc1cc(C(=O)CCl)c(C)n1-c1c(C)n(C)n(-c2ccccc2)c1=O	ELG1 DNA repair inconclusive, KB-3-1 tox inconclusive, MCF10A rerep 5.2µM, SW480 rerep 21µM, KB-V1 cytotox inconclusive
O=c1c2oc3ccccc3c2ncn1Cc1cccc(Cl)c1	ELG1 DNA repair inconclusive, MCF10A rerep inconclusive, SW480 rerep inconclusive
CCN1CCN(c2nc3c(C)cccn3c(=O)c2/C=C(\C#N)C(=O)NCCCOC)CC1	MCF10A rerep 18µM, SW480 rerep 21µM
CC1CCCN(c2nc(-c3cccnc3)nc3scc(-c4ccccc4)c23)C1 (stereo not drawn)	ELG1 DNA repair inconclusive, MCF10A rerep 23.1µM, KB-V1 cytotox inconclusive
Cc1cccc(OCCSc2nnc(-c3ccoc3C)n2C)c1	KB-V1 cytotox 18.4µM
Cc1ccc(NC(=O)CCc2nnc3ccc(NCc4ccco4)nn23)cc1F	none
O=C(CCN1Cc2ccccc2C1)c1ccc2c(c1)OCCO2	none
COc1ccc(C(=O)c2ccc(N3CCN(C(=O)c4ccc(F)cc4)CC3)c(F)c2)cc1Br	ELG1 DNA repair 20.6µM, KB-3-1 tox inconclusive, MCF10A rerep inconclusive
O=C(Nc1ccccc1)c1cc([N+](=O)[O-])ccc1NCc1cccnc1	ELG1 DNA repair inconclusive, SW480 rerep 1.3µM
CCn1ccc(C(=O)Nc2ccc(Cl)cn2)n1	ELG1 DNA repair inconclusive
Cc1ccccc1Nc1nc(NCc2ccco2)c2ccccc2n1	ELG1 DNA repair inconclusive, KB-3-1 tox inconclusive, MCF10A rerep inconclusive, SW480 rerep inconclusive, KB-V1 cytotox 12µM
COc1ccc2[nH]c(=O)c(CN(CCO)S(=O)(=O)c3c(C)ccc4nsnc34)cc2c1	KB-V1 cytotox inconclusive
CC1CCCN(CCCNC(=O)c2ccc3c(c2)N(Cc2ccc(F)cc2)C(=O)c2ccccc2S3=O)C1 (stereo not drawn)	SW480 rerep 21µM
CC1(C)COC(/C=C/c2cccc([N+](=O)[O-])c2)=N1	ELG1 DNA repair inconclusive, KB-3-1 tox inconclusive, MCF10A rerep 14.1µM, SW480 rerep inconclusive
COc1ccc2nc(N/C(N)=N/S(C)(=O)=O)nc(C)c2c1	ELG1 DNA repair inconclusive, KB-3-1 tox 8.2µM, MCF10A rerep inconclusive, KB-V1 cytotox 2.06µM
COc1ccc(C2=CC(=O)C[C@H](COCc3ccccc3)N(C(=O)OC(C)(C)C)O2)cc1	MCF10A rerep 23µM (no result: ELG1 DNA repair)
Cc1cc(C)c(N=C2SCC(=O)N2Cc2ccco2)c(C)c1	ELG1 DNA repair inconclusive
CC(=O)N1CC(C(=O)Nc2ccc3c(c2)OCO3)Oc2ccccc21 (stereo not drawn)	ELG1 DNA repair inconclusive, KB-V1 cytotox 20.6µM
CN1CCN(Cc2nc3ccccc3c(=O)n2Cc2nc(-c3ccccc3F)cs2)CC1	ELG1 DNA repair 16µM, KB-V1 cytotox inconclusive
COc1cccc(C(=O)NCCS(=O)(=O)N2CCCCCC2)c1	KB-V1 cytotox 11.6µM
O=C(Nc1ccc(Cl)c(S(=O)(=O)N2CCOCC2)c1)C1CCC1	ELG1 DNA repair inconclusive, SW480 rerep inconclusive
Cn1cnnc1SCc1ccc(C(=O)N=Nc2c(O)n(Cc3ccc(Cl)cc3)c3ccccc23)cc1	ELG1 DNA repair 9.2µM, KB-3-1 tox inconclusive, MCF10A rerep inconclusive, SW480 rerep inconclusive, KB-V1 cytotox inconclusive
N#Cc1c(N2CCCC2)nsc1-c1ccccc1	ELG1 DNA repair inconclusive
CC1CCN(C(=O)c2ccc(NC(=O)c3ccccc3)cc2)CC1	none
Cn1nnnc1Sc1ncnc2scc(-c3ccc([N+](=O)[O-])cc3)c12	ELG1 DNA repair 7.3µM, KB-3-1 tox inconclusive, MCF10A rerep 2.59µM
Cc1cc(S(=O)(=O)NCc2ccccc2)ccc1OCC(=O)N1CCCC1	KB-3-1 tox inconclusive, KB-V1 cytotox inconclusive
